DT40 TDP1 no CPT = qHTS for Inhibitors of human tyrosyl-DNA phosphodiesterase 1 (TDP1): qHTS in cells in absence of CPT; DT40 Tdp1-/- hTDP1 cells, no CPT, ATP luminescence, 48 h; Potency, µM (series often up to 46.2 µM), for the others: at the highest dose activity change, negative = growth inhibition, hits mostly inhibitors; hit rate 15% among 420,000; also: potency is read from the fitted curve at half-maximal effect; nearly all actives have a fitted effect of over 55% in size
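Seeded 400 DT40-hTDP1 cells/well (vehicle DMSO, no 20 nM CPT); pinned compounds; ≥48 hr at 37 °C; CellTiter-Glo luminescence as viability measure.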
IL1B secr inh = qHTS for Inhibitors of Inflammasome Signaling: IL-1-beta AlphaLISA Primary Screen; hit rate 4.7% among 360,000; AID 743279, 2014; THP-1 LPS/ATP IL-1B secretion, AlphaLISA, 16 h; active compounds read low; activity change, % at 57.5 µM; in the data active = activity change below about -50%; inconclusive = mostly about -30% to -49%
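Secreted IL-1B measured by AlphaLISA bead assay after 16 h compound exposure of THP-1 cells; compounds (final up to 57.5 uM) added 1 h before LPS (250 ng/mL) and ATP (1.25 mM) stimulation; lower signal means less secretion.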
HT1080NT lethal = qHTS for induction of synthetic lethality in tumor cells producing 2HG: qHTS for the HT-1080-NT fibrosarcoma cell line. HT-1080-NT fibrosarcoma viability, CellTiter-Glo ATP luminescence, 48 h. Potency, µM (highest dose often 46.1 µM), for inactives: top-dose activity, negative = less viability, most hits filed as cytotoxic. hit rate 1.6% among 360,000. AID 686970, 2013;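 also: NT is the 2HG producing partner of a matched IDH1 knockdown line; potency is read from the fitted curve at half-maximal effect; 0% = DMSO-treated cells and -100% = media-only wells without cells; nearly all actives have a fitted effect of over 55% in size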
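A 48-hour cytotoxicity screen used HT-1080-NT cells plated 2 hours before compound delivery. ATP-based CellTiter-Glo luminescence measured viability, normalized to DMSO and no-cell controls.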
DT40 TDP1 CPT = qHTS for Inhibitors of human tyrosyl-DNA phosphodiesterase 1 (TDP1): qHTS in cells in presence of CPT; chicken DT40 Tdp1-/-;hTDP1 cells + 20 nM CPT, ATP luminescence, 48 h; AID 686979, 2013; hit rate 12% among 420,000; Potency, µM (series often up to 46.2 µM), for inactives: at the top dose activity change, negative = growth inhibition, hits mostly inhibitors; also: potency is read from the fitted curve at half-maximal effect; nearly all actives have a fitted effect of over 55% in size
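Cell growth measured by CellTiter-Glo luminescence after a minimum 48 h, 37 C compound exposure with 20 nM CPT in Tdp1-knockout DT40 cells stably expressing hTDP1, seeded 400/well; qHTS titration format.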
HT1080 IDH1KD tx = qHTS for induction of synthetic lethality in tumor cells producing 2HG: qHTS for the HT-1080-IDH1KD cell line; AID 686971, 2013; Potency, µM (top dose mostly 46.1 µM), for the others: top-dose activity, negative = toxicity, most hits filed as cytotoxic; hit rate 2% among 360,000; HT-1080 IDH1 knockdown viability, ATP luminescence, 48 h;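 also: potency is read from the fitted curve at half-maximal effect; 0% = DMSO wells and -100% = cell-free medium wells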
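After a 2 h attachment period, IDH1KD HT-1080 cells took pin-transferred compound for 48 h at 37 °C; ATP-based luminescence after 10 min room-temperature reagent incubation reported viability.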
12-LOX inh = Primary qHTS assay for inhibitors of human arachidonate 12S-lipoxygenase (ALOX12): Round 2; Polyunsaturated fatty acid lipoxygenase ALOX12 (Homo sapiens), P18054; purified 12hLO, xylenol orange hydroperoxide absorbance; Potency, µM (series often up to 108 µM), for inactives: top-dose activity change, negative = inhibition, actives largely listed as inhibitors; hit rate 1.1% among 580,000; also: potency is read from the fitted curve at half-maximal effect
Target sequence (P18054 whole entry, looked up): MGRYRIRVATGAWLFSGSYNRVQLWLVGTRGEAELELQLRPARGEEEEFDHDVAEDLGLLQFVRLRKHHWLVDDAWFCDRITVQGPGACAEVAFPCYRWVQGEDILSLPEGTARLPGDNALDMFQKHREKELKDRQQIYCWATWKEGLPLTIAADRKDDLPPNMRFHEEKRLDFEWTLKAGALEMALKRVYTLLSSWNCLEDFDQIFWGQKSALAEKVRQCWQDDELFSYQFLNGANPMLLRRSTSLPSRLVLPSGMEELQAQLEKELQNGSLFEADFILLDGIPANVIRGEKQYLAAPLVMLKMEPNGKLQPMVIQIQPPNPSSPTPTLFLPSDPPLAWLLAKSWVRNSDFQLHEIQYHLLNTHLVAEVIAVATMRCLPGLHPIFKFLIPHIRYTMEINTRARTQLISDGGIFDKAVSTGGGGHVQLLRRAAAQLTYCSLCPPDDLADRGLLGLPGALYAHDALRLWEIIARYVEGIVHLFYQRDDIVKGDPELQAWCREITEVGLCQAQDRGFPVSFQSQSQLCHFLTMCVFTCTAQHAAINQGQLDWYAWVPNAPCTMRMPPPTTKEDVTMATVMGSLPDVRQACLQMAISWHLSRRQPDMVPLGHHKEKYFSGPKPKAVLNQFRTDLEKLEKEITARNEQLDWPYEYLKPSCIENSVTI
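Hydroperoxide product was detected by ferrous iron/xylenol orange as the 573 to 405 nm absorbance ratio. Arachidonic acid at 40 uM (final) was turned over for 30 min at room temperature by 150 nM human 12hLO, pH 7.0 Hepes buffer, after 15 min compound preincubation.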
* marks the source's active call; other numbers are inactive results; ? = inconclusive; . = no result shown; [ ] = another dose, or the depositor's remark. This excerpt belongs to a sample that is enriched for hits. Unless noted, calls follow the shape of the dose curve; as a rule, active = well fitted curve in the direction sought with a large enough effect; inconclusive = small, poorly fitted or top-dose-only effect, or another doubt; inactive = no such curve, though single readings can be large; an effect the other way counts as inactive or inconclusive. Unless noted, % is scaled to controls: 0 for no effect and ±100 for the full control effect.

SMILES	DT40 TDP1 no CPT	IL1B secr inh	HT1080NT lethal	DT40 TDP1 CPT	HT1080 IDH1KD tx	12-LOX inh
CC(=O)c1ccc(N2CCN(C(=O)C3CCN(S(=O)(=O)c4c(C)noc4/C=C/c4ccc(C)cc4)CC3)CC2)cc1	2.6µM*	.	.	6.5µM*	.	-7%
O=C(O)/C=C/c1ccc(-c2ccc(Br)cc2Cl)o1	.	.	.	.	.	7.9µM*
O=C(c1ccc(F)cc1)N1c2nc(-c3ccco3)nn2C2(CCCCC2)[C@@H]2CCCC[C@@H]21	23µM*	.	.	?	.	-6%
O=C(Cc1cccc(NC(=O)C2CCCN(C(=O)C3CCCC3)C2)c1)Nc1ccc(C(=O)N2CCOCC2)cc1 (stereo not given)	?	-25	2%	16µM*	-2%	-7%
Cc1cc(=O)[nH]c(NCCNC(=O)C2CCC(=O)N(C3CCCCCC3)C2)n1 (stereo not given)	.	.	.	.	.	30%
COC(=O)COc1cc(OCC(=O)OC)c2c(-c3ccccc3)cc(=O)oc2c1	3%	57	4%	-5%	6%	0%
Cc1nc(Nc2ccc(C(=O)O)cc2)nc(Nc2ccc(C(=O)O)cc2)c1[N+](=O)[O-]	6%	-3	-3%	-7%	0%	-17%
CCn1cc(CN2CCCC(C(=O)c3ccc(-c4ccccc4)c(F)c3)C2)cn1 (stereo not given)	23µM*	-81*	?	18µM*	21µM*	?
CCCCNc1nc(-c2ccccc2F)nc2ccccc12	.	.	.	.	.	-20%
Cc1ccc(C(=O)CSc2nn3c(=O)c(C(C)(C)C)nnc3s2)cc1	18µM*	-28	6%	?	6%	13%
Cc1ccccc1-c1cc(=O)c2cc(NC(=O)c3ccccc3)ccc2o1	.	.	.	.	.	-21%
COc1ccccc1Cn1c(CNS(=O)(=O)c2ccc(C(C)C)cc2)nc2cccnc21	23µM*	.	.	?	.	-1%
C=CCOc1c(Br)cc(CNn2nnnc2N)cc1OC	7.3µM*	24	-6%	-20%	0%	8%
CN1CCN(C(=O)[C@@H]2CCC[C@@H](NCc3nccn3C)CN(C)C(=O)C2)CC1	.	.	.	.	.	26%[176 µM]
Cc1sc(NC(=O)c2sc3nc4c(C)cccc4cc3c2N)c(C#N)c1C	15µM*	3	-9%	?	?	?
CN(Cc1ccccc1F)c1nc(-c2cccnc2)nc2ccccc12	?	-76*	-7%	21µM*	-6%	?
COCc1c(C(=O)N[C@@H]2CN(Cc3ccccc3)C[C@H]2CN(C)C)noc1C	.	.	.	.	.	35%
Cc1cc(C)c(CN2CCN(CCCn3ccc(NC(=O)OCc4ccccc4)nc3=O)CC2)c(C)c1	18µM*	-55*	-2%	18µM*	-6%	?
C(=C\c1ccccc1)/CN1CCN(Cc2cc3n(n2)CCCNC3)CC1	.	.	.	.	.	48%
O=C(N/N=C/c1ccccc1Cl)c1cccs1	.	.	.	.	.	-1%
CC(=O)NC1=CC(=O)c2nonc2C1=O	?	.	.	0.079µM*	.	.
O=C1/C(=C/c2cccnc2)SC(=S)N1c1ccc(O)cc1	?	-99*	?	-24%	0%	-5%
Cc1ccc(C(=O)NCCC(=O)N2CCCC2)cc1C	.	.	.	.	.	-3%
CC(=O)c1cc(-c2ccccc2)n(CC(=O)NC2CCCCCC2)c1C	?	.	.	?	.	-22%
Cc1cccc(N2CCN(C(=O)CNC(=O)C3CCCCC3)CC2)c1C	?	3	-20%	18µM*	?	-16%
SMILES	DT40 TDP1 no CPT	IL1B secr inh	HT1080NT lethal	DT40 TDP1 CPT	HT1080 IDH1KD tx	12-LOX inh
CCNC(=O)C1(C)CCCN1Cc1c(F)cccc1F (stereo not given)	16µM*	0	?	?	28%	?
Cc1ccc2[nH]cc(C(c3ccccc3)c3ccc(C)s3)c2c1 (stereo not given)	18µM*	.	.	?	.	?
O=C(CSc1nnc(-c2ccccn2)n1Cc1ccco1)c1ccc(-c2ccccc2)cc1	?	-11	1%	29µM*	2%	-7%
CSc1ccc(CN2CCC2(C)C(=O)Nc2cccc(Oc3ccccc3)c2)cc1 (stereo not given)	15µM*	15	-9%	18µM*	-11%	6%
CN(C)c1cccc(C(=O)Nc2nc3ccc(S(=O)(=O)N4CCCC4)cc3s2)c1	8.2µM*	.	.	6.5µM*	.	-18%
Cc1cc(Nc2ccc(F)c(F)c2)n2nc(-c3ccco3)nc2n1	.	.	.	.	.	-15%
O=C(COc1ccc2ccc(=O)oc2c1)Nc1ccc(N2CCCCC2)cc1	18µM*	-20	1%	?	5%	0%
CCCc1ccc2oc(C(=O)N(Cc3nccn3C)C(C)C)c(C)c2c1	2.1µM*	-7	-6%	5.2µM*	1%	1%
CNC[C@@H]1OCc2ccccc2-c2c(n(C)c3ccccc23)C(=O)N([C@H](C)CO)C[C@@H]1C	18µM*	-18	-21%	?	2%	?
CC(=O)Nc1ccc(C2=NNC(=Nc3ccc(S(=O)(=O)N4CCOCC4)cc3)SC2)cc1	?	-52*	-22%	?	?	-21%
COc1ccc(-c2cc3c(ccn3C(C)C)c(C(=O)NCc3c(C)cc(C)[nH]c3=O)n2)cn1	.	.	.	.	.	3%
CN(Cc1cccc2ccccc12)Cc1cccn1C	.	.	.	.	.	15%[176 µM]
CC(C)=CC1C(C(=O)Nc2ccc(S(=O)(=O)N3CCOCC3)cc2)C1(C)C (stereo not given)	?	-64*	-25%	?	-18%	-25%
COC(=O)c1cc2n(n1)CCCN(C(=O)c1cc(CC(C)C)no1)C2	.	.	.	.	.	36%
CCOC(=O)C1=C(c2ccccc2)OC(N)=C(C#N)C1c1cccs1 (stereo not given)	-13%	-9	-2%	-26%	?	?
Cc1nc(CCNS(=O)(=O)c2c(C)nn(C)c2C)no1	.	.	.	.	.	-5%
Cc1onc(-c2ccccc2)c1-c1nnc(CSc2nnnn2C2CCCCC2)o1	.	.	.	.	.	7%
Cc1noc(C)c1CC(=O)N1CC[C@@H]2CN(S(C)(=O)=O)[C@@H]2C1	.	.	.	.	.	1%
CCOC(=O)C1CCCN(C(=O)c2cc(-c3ccco3)nc3ccccc23)C1 (stereo not given)	-1%	3	-1%	-10%	8%	8.9µM*
COc1ccc(Cn2ccc3nc(C)c(C(=O)Nc4ccc(OC)c(OC)c4)cc3c2=O)cc1	2%	.	.	-3%	.	-3%
O=C(O)c1cc(N=Nc2c(O)ccc3ccccc23)cc(C(=O)O)c1	-5%	36	0%	-24%	-8%	-4%
O=C(CCCc1ccccc1)Nc1ccnn1C1CCN(Cc2ccccc2F)CC1	21µM*	-19	1%	23µM*	5%	0%

High-throughput results as filed in PubChem BioAssay.
